GLS inh = glutaminase GLS (human) inhibition; O94925; GLS enzymatic activity, qHTS titration; Potency, µM (series often up to 45.5 µM), actives largely listed as inhibitors; 0.21% of 410,000 active; AID 624170
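Assay buffer: 45 mM KH2PO4 pH 8.2, 0.02% Tween-20. hKGA acts on L-glutamine (1 mM solution added); product glutamate is reported by an oxidase/peroxidase Amplex Red coupling, with fluorescence taken at baseline and 30 min.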
JMJD2A Tudor = blocks the human JMJD2A Tudor domain; AlphaScreen JMJD2A-Tudor / H3K4me3 peptide binding; 4.4% of 390,000 active; AID 504339; Potency, µM (highest dose often 114 µM), usual class: inhibitors; note: nearly all actives have a fitted effect of over 50% in size
BAZ2B block = inhibitors of human BAZ2B bromodomain; Q9UIF8; AID 504333; AlphaScreen BAZ2B-H3K14Ac peptide displacement; Potency, µM (highest dose often 114 µM), actives largely listed as inhibitors; 4.4% of 360,000 active; note: nearly all actives have a fitted effect of over 60% in size
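AlphaScreen displacement of biotin-H3(5-23)K14Ac peptide (50 nM final) from BAZ2B (50 nM final) in PBS pH 7.4, 0.01% Tween-20; complex preformed 30 min RT, then compounds (top 110 uM) 30 min RT, beads 20 min dark.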
L3MBTL1 block = blocks human L3MBTL1 | AlphaScreen L3MBTL1–H3K9me1 peptide binding | Potency, µM (highest dose often 57.1 µM), most hits filed as inhibitors | 0.66% of 230,000 active; note: nearly all actives have a fitted effect of over 60% in size
Target sequence (Q9Y468 whole entry, looked up): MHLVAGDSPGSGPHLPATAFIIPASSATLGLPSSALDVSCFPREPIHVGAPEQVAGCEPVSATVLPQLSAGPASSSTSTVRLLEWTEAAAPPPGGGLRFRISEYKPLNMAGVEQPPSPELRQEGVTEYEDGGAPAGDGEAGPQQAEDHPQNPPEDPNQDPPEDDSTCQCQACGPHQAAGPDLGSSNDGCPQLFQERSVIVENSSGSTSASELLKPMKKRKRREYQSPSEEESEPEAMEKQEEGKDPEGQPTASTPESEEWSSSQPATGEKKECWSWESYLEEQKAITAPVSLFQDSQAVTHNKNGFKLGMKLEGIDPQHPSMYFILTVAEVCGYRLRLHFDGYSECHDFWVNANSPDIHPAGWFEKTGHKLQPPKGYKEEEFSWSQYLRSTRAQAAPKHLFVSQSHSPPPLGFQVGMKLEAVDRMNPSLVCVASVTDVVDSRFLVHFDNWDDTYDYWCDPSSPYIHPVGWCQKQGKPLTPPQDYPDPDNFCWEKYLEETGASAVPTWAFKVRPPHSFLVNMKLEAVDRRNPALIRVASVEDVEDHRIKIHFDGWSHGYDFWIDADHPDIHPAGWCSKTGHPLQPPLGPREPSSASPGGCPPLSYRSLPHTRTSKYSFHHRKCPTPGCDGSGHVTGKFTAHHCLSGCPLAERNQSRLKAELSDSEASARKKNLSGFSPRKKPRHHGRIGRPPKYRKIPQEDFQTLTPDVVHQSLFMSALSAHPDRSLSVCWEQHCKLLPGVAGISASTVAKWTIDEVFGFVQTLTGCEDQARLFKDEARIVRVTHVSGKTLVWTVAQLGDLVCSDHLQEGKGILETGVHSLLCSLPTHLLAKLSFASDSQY
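First, the protein-peptide complex forms for 30 min at room temperature (L3MBTL1 50 nM, biotinylated H3K9me1 peptide 75 nM). Next, compounds are pin-transferred and incubated 30 min. Finally, AlphaScreen beads are added and read after 30 min.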
G9a block = blocks human histone lysine methyltransferase G9a; Potency, µM (top dose mostly 102 µM), hits mostly inhibitors; G9a H3K9 monomethylation, AlphaScreen, 2 h; 8.8% of 350,000 active; Q96KQ7; note: nearly all actives have a fitted effect of over 75% in size
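G9a (20 nM) preincubated 15 min RT with compounds, then 500 nM biotinylated H3K9 peptide and 20 uM SAM added; 2 h RT reaction. Monomethyl-H3K9 product detected by AlphaScreen with anti-H3K9me1 antibody, streptavidin donor and anti-rabbit IgG acceptor beads.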
HP1b binding inh = blocks HP1-beta chromodomain binding to methylated histone tails; P83916; AlphaScreen HP1-beta / biotin-H3K9me3 peptide binding; Potency, µM (top dose mostly 114 µM), usual class: inhibitors; 0.56% of 390,000 active; AID 540317; note: nearly all actives have a fitted effect of over 70% in size
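Compound inhibition of the preformed complex between 50 nM HP1-beta and 50 nM biotinylated H3K9me3 peptide was read by AlphaScreen. Buffer was PBS pH 7.4 with 0.01% Tween-20. Incubations ran 30 min at room temperature, with 10 ug/mL donor/acceptor beads.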
A number is an active result; 0 = inactive; ? = inconclusive; - = no result shown; [ ] = another dose, or the depositor's remark. This is a sample that favours compounds with a hit; in the whole collection about 10% have one here. Calls come from the whole dose curve; as a rule, active = well fitted curve in the direction sought with a large enough effect; inconclusive = small, poorly fitted or top-dose-only effect, or another doubt; inactive = no such curve, though single readings can be large; an effect the other way counts as inactive or inconclusive.

SMILES | GLS inh | JMJD2A Tudor | BAZ2B block | L3MBTL1 block | G9a block | HP1b binding inh
CCCCN1C(=O)C(=Nc2cccc3cnccc23)c2ccccc21 | 0 | ? | 28µM | 0 | 45µM | ?
Cc1nn(C)c(C)c1S(=O)(=O)N(CC(=O)N1CCN(c2ccccc2)CC1)c1ccc(C(C)C)cc1 | 0 | 0 | 0 | - | 0 | 0
COc1cc([N+](=O)[O-])ccc1-c1ccc(C(=O)Nc2ccc(NC(C)=O)cc2)o1 | 0 | 0 | 0 | 0 | 8.9µM | 0
C=CCSc1nc2c(sc3nc(C)cc(C)c32)c(=O)[nH]1 | ? | 0 | 0 | 0 | 45µM | 0
O=C(O)CCSc1ccccn1 | 0 | 0 | 0 | 0 | 14.1µM | 0
Cc1nc(SCC(=O)N2c3ccccc3NC(=O)CC2C)c2c(C)c(C)sc2n1 (stereo not given) | 0 | 0 | 0 | 0 | 45µM | 0
CCCCC(CC)CNC(=O)c1ccc2c(=O)n(CCOC)c(=O)[nH]c2c1 (stereo not given) | 0 | 0 | 0 | - | 0 | 0
CC(C)C[C@@H](CN)NC(=O)c1nc[nH]c1C(=O)N[C@@H](C)C(=O)CNC[C@H](CC(C)C)NC(=O)c1nc[nH]c1C(=O)N[C@@H](CC(=O)O)C(=O)O | 0 | 79µM | - | - | - | 0
O=C1c2ccccc2C(Nc2ccc3c(c2)OCO3)N1Cc1ccc2c(c1)OCO2 (stereo not given) | 0 | 45µM | 20µM | ? | 40µM | ?
CCNc1nc(CN2CCOCC2)nc2sc3c(c12)CCC3 | 0 | 0 | 0 | - | 0 | 0
O=C(CNC(=O)C1CCCCC1)OCC(=O)c1ccc(-c2ccccc2)cc1 | - | 0 | - | - | - | 0
O=c1nc(Nc2ccccc2)oc2ccccc12 | 0 | 0 | 0 | - | 0 | 0
CCCOc1ccccc1N1C(=O)CC(N(O)c2ccccc2)C1=O (stereo not given) | 1.1µM | 0 | 0 | 0 | - | 0
COC(=O)c1c(-c2ccc(Cl)cc2)noc1N1CCN(c2cccc(C)c2C)CC1 | 0 | 0 | 0 | - | 0 | 0
C=CCNC(=S)Nc1sc2c(c1C(=O)OCC)CCN(C(=O)OCC)C2 | 0 | 0 | 0 | - | 13µM | 0
CC1=NN(C(C#N)c2ccccc2)C(c2ccccc2)C1 (stereo not given) | 0 | 0 | 0 | 0 | - | 0
O=C(c1ccc(F)cc1)N1CCC(c2nc(-c3ccc(S(=O)(=O)N4CCCC4)cc3)no2)CC1 | 0 | 0 | 0 | - | 0 | 0
COc1cc(CNc2ccc(S(N)(=O)=O)cc2)ccc1OCc1ccccc1F | 0 | 0 | - | - | - | 0
O=C(CSc1nc2cc(S(=O)(=O)N3CCOCC3)ccc2o1)NC1CCCc2ccccc21 (stereo not given) | 0 | 50.1µM | 0 | 0[11.4 µM] | ? | 0
CCC(=O)Nc1ccccc1-c1nc2ccccc2n(CC(=O)c2ccc(C)cc2)c1=O | 0 | 0 | 0 | - | ? | 0
CCCn1c(/C=N/Nc2nc3ccccc3[nH]2)nc2ccccc21 | 0 | 0 | ? | ? | 0 | 0
COc1cccc(/C=N/n2c(COc3ccccc3)n[nH]c2=S)c1O | 0 | 50µM | 0 | - | 16µM | ?
COc1ccc(N2CCN(c3ncnc4scc(-c5ccc(F)cc5)c34)CC2)cc1 | 0 | 22.4µM | 7.94µM | - | 10µM | ?
CCOC(=O)c1c(-c2ccccc2Cl)csc1NC(=O)c1cc(S(=O)(=O)N2CCOCC2)ccc1C | 0 | 0 | 0 | 0 | 7.9µM | ?
COc1ccc(CCn2c(=S)[nH]c(=O)c3nccnc32)cc1OC | - | 0 | - | - | - | 0
SMILES | GLS inh | JMJD2A Tudor | BAZ2B block | L3MBTL1 block | G9a block | HP1b binding inh
CCC(=O)c1ccc(OCCn2cnc3ccccc32)cc1 | 0 | 79.4µM | 0 | 0 | 0[12.7 µM] | 0
Cc1ccc2ncccc2c1 | 0 | 0 | 0 | 0 | 0[0.501 µM] | 0
CCN1CCN(c2cc(C)c3cc(NC(=S)NCCCOC)ccc3n2)CC1 | 0 | 0 | 0 | - | ? | 0
COc1cccc(NC(=O)/C=C/c2ccco2)c1 | 0 | 0 | 0 | 0 | 35µM | 0
N#CC(C#N)=c1ccc2c(c1)NC1(CCCCC1)N=2 | 0 | 22.4µM | 12.6µM | 28.2µM | 11.2µM | 31.6µM
CCCN1CNc2c(c(=O)[nH]c(=S)n2CCc2ccc(OC)cc2OC)C1 | - | 0 | - | - | - | 0
CCCS(=O)(=O)c1nc(S(=O)(=O)c2ccc(C)cc2)c(NCc2ccccc2Cl)s1 | 0 | 0 | 0 | - | 0 | 0
COc1ccc(C(c2nnnn2C2CCCCC2)N2CCN(C)CC2)c(OC)c1 (stereo not given) | 0 | 0 | 0 | 0 | 0 | 0
Cc1ccc(NC(=S)Nn2cnnc2)c(C)c1 | - | - | ? | - | 10µM | -
O=C(NC(=S)Nn1cnc2c(cnn2-c2ccccc2)c1=O)c1ccc(Cl)cc1 | 0 | 0 | 0 | 0 | 45µM | 0
Cc1c(C)n(C)c2ccc(C(=O)NCCCN3CCCCC3)cc12 | 0 | ? | 0 | - | ? | 0
COC(=O)C1=C(CSc2nc3ccccc3s2)NC(=O)NC1c1ccc(F)cc1 (stereo not given) | ? | 0 | 0 | 0 | 40µM | 0
CCN(C(=O)Cn1c(=O)n(CCCS(=O)(=O)C2CCCCC2)c(=O)c2ccccc21)c1cccc(C)c1 | 0 | 0 | 0 | - | 0 | 0
O=C(Nc1nc2ccc(S(=O)(=O)N3CCCC3)cc2s1)c1ccccn1 | 0 | ? | ? | - | 12.6µM | 0
Cc1cc(C)c2nc(N(CCCN(C)C)C(=O)c3ccc(S(=O)(=O)N4CC(C)OC(C)C4)cc3)sc2c1 (stereo not given) | 0 | 0 | 0 | 0 | ? | 0
O=C(Nc1cccc(Br)c1)Nc1nc2c(s1)CCCCCC2 | 0 | 0 | 0 | - | 0 | 0
CC(=O)c1ccc(NC(=S)NC(=O)/C=C/c2ccco2)cc1 | 0 | ? | ? | ? | 45µM | 0
CC(C)(CN1CCc2ccccc2C1)NS(=O)(=O)c1ccccc1 | 0 | 3.2µM | 0 | 0 | 10µM | ?
Cc1ccc(-n2cccc2/C=C2/NC(=O)N(CC(=O)Nc3cccc(C)c3)C2=O)cc1 | 0 | 0 | ? | 0 | ? | 0
COc1ccc2nc(C)cc(SCC(=O)N/N=C/c3ccc(O)c(O)c3)c2c1 | ? | 0 | ? | 0 | 35µM | 0
O=C(O)c1ccc(Nc2cc(Cl)c3nonc3c2[N+](=O)[O-])cc1 | 0 | 0 | 0 | 0 | 35µM | 0
COc1cccc(NC(=S)Nc2cc(C(=O)O)ccc2N2CC3CC(C2)c2cccc(=O)n2C3)c1 (stereo not given) | 0 | 0 | 0 | - | 39.8µM | 0
CC(C)n1c(-c2ccc(N(C)C)cc2)nc2ccccc21 | 0 | 56µM | 40µM | 0 | 40µM | ?
CCOc1ccc(C(=S)N2CCN(C)CC2)cc1 | 0 | 0 | 0 | 0 | 40µM | 0
COCCNC(=O)c1cc(Sc2ccc(F)cc2F)nc2ccccc12 | 0 | 0 | 0 | - | ? | 0
Cc1ccc(CNC(=O)CN2C(=O)CSc3ccc(S(=O)(=O)N4CCCC4)cc32)cc1 | 0 | 0 | 0 | - | 0 | 0
CCOC(=O)c1cccc(NC(=O)C(C)n2c(C)c3cnn(-c4ccccc4)c(=O)c3c2C)c1 (stereo not given) | 0 | 0 | 0 | - | 0 | 0
CC1CCC(C(C)C)C2=C1C(C#N)(C#N)C(C#N)(C#N)C(c1ccccc1)N2 (stereo not given) | 0 | ? | ? | 0 | 7.08µM | ?
CCN(CC)S(=O)(=O)c1ccc(C(=O)Nc2nnc(CSC)o2)cc1 | 0 | 0 | 79µM | 0 | 0 | 0
